Compound activity as filed in PubChem BioAssay.
Peg3 prom inh: Peg3 promoter activity inhibition. HeLa PEG-Prom luciferase reporter, luminescence, overnight. inhibition, % at 20 µM. 1.7% of 360,000 active;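 active = inhibition of at least 50% at 20 µM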
CF NFkB inh: blocks PAF-induced NF-kB reporter in cystic fibrosis cells. KKLEB NF-kB-GFP reporter, GFP fluorescence overnight. 0.86% of 360,000 active. inhibition, % at 5 µM;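 active = at least 50% inhibition at 5 µM, scaled per plate between neutral and stimulator controls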;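 note: PAF is a Pseudomonas aeruginosa culture filtrate used as stimulus; plate controls were PAF-stimulated DMSO wells for no effect and unstimulated DMSO wells for full effect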
TWEAK Fn14 block: blocks TWEAK-Fn14 interaction in a reporter cell assay | TWEAK-stimulated Fn14 reporter cells, luciferase luminescence, 8 h | 2% of 360,000 active | inhibition, % at 10 µM; in the data active = inhibition above about 50%
TROY NFkB inh: blocks TROY-dependent signaling in reporter cells. Q293 LMP1-TROYcd NF-kB luciferase reporter, 4 h. inhibition, % at 10 µM. 0.98% of 360,000 active;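 active = compounds whose plate-normalised and pattern-corrected inhibition of the luciferase reporter signal at the single screening dose is 50% or more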
HIF-2a block: HIF-2a inhibition. 786-0 RCC cells HIF-2a reporter, luciferase luminescence, overnight. inhibition, % at 18.8 µM. 0.72% of 360,000 active;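 active = inhibition of the luminescence signal of 40% or more relative to plate controls, in a single-dose primary screen at 18.75 µM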
KKLEB tox: CF airway cell cytotoxicity counter-screen | 0.36% of 360,000 active | activity change (cytotoxicity), % at 5 µM | KKLEB CF airway cells viability, ATPlite luminescence, overnight; stronger effect = lower value; cells stimulated with P. aeruginosa culture filtrate;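 active = corrected activity change at or below -50% at 5 µM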
* hit, by the source's call; x = no result given. Rows were chosen to be rich in hits. Some 4% of all compounds tested hit in one or more screens of this group.

SMILES	Peg3 prom inh	CF NFkB inh	TWEAK Fn14 block	TROY NFkB inh	HIF-2a block	KKLEB tox
C#CCOCCOCCOCCNc1nc(N2CCN(C(=O)CCCCCCCCCCNC(=O)Cn3cc(CCCCCN)nn3)CC2)nc(N2CCN(C(=O)CCCCCCCCCCNC(=O)[C@H]([C@@H](C)CC)n3cc(CCCCCN)nn3)CC2)n1	96*	-21	-17	30	-3	-4
COc1ccnc(Oc2ccccc2)c1C(=O)N/C=N/OCc1ccc(F)cc1Cl	57*	40	19	2	-12	-26
CCn1c(SCC(=O)NC2CCCCC2)nc2ccccc2c1=O	1	19	11	-3	16	4
Cc1cccc(CCNc2nc3ccc(C)cc3n3cnnc23)c1	-95	-6	74*	73*	-102	6
COC(=O)c1ccc(C(=O)Nc2ccc3nc(-c4ccncc4)[nH]c3c2)cc1	-6	-16	35	-6	3	9
Cn1cccc1C(NC(=O)c1ccccc1)C(Cl)(Cl)Cl (centres undefined)	-3	-17	13	0	9	2
O=C(Nc1ccc(F)cc1)NC1(C(=O)NCc2ccco2)CCCCC1	4	-17	1	1	14	-79*
COc1cccc(Nc2nc(C(C)N)cs2)n1 (centres undefined)	6	-28	-8	-1	10	14
O=C(CCCN1C(=O)/C(=C\c2cccs2)SC1=S)Nc1cc([N+](=O)[O-])ccc1O	40	53*	-3	40	7	-14
CCOC(=O)[C@]12CCC=C1N(CCC1=CCCCC1)C(=O)[C@H](CC(=O)N1CCN(C(=O)c3ccco3)CC1)C2	x	x	13	-24	3	x
CC(=O)N(CCCN(C)C)CCC(C)CCC=C(C)C (centres undefined)	8	0	0	-10	1	6
COc1cc(NC(=O)CSc2ncnc3c2cnn3Cc2ccccc2)cc(OC)c1	21	18	62*	31	21	-14
CCCCn1c(N)c(N(CCOC)C(=O)COC(=O)COc2cccc(C(C)=O)c2)c(=O)[nH]c1=O	-6	-2	3	-1	12	5
COc1cc(CN(C)C)cc(C=O)c1O	3	16	13	8	13	2
O=C(NCC1CCCO1)C(c1ccncc1)N(Cc1ccc(F)cc1)C(=O)CN1C(=O)c2ccccc2S1(=O)=O (centres undefined)	2	7	-5	-11	6	1
CSCCC(NC(=O)c1ccco1)C(=O)N1CC(C)OC(C)C1 (centres undefined)	3	1	8	5	7	17
CC(C)CC1C(=O)N(Cc2cn(Cc3ccco3)nn2)CCS(=O)(=O)N1Cc1ccc(-c2ccncc2)cc1 (centres undefined)	18	31	-1	-7	8	-12
Cc1ccc(/C=C2/C(=O)ON=C2c2ccccc2)o1	50*	11	15	-8	68*	-2
CN(C)CCNCCCNc1c2ccccc2nc2cccc([N+](=O)[O-])c12	98*	-75	-26	-22	-17	-16
Cc1c(C(=O)N2CCN(Cc3ccc4c(c3)OCO4)CC2)sc2ncnc(N3CCN(c4ccccc4F)CC3)c12	58*	-24	88*	50	-20	-18
C(=C\c1ccccc1)/C=N/Nc1nc(N2CCCCC2)nc(N2CCCCC2)n1	51*	-2	-47	12	1	-16
CCCSc1nsc(NC(=O)C(c2ccccc2)c2ccccc2)n1	23	26	11	55*	20	-4
O=C(Nc1cc(F)ccc1F)C1CCCN(c2ncnc3c2nc2n3CCCCC2)C1 (centres undefined)	52*	-24	23	5	8	-2
Cc1ccc(-c2cc(C(=O)N3CC(C)OC(C)C3)c3ccccc3n2)o1 (centres undefined)	-40	3	6	-6	-30	-7
COc1ccccc1CNC(=O)CCS(=O)(=O)c1ccc(Cl)cc1	-7	5	-8	-15	15	-1
SMILES	Peg3 prom inh	CF NFkB inh	TWEAK Fn14 block	TROY NFkB inh	HIF-2a block	KKLEB tox
CCOC(=O)c1ccc(NC(=O)c2nc[nH]c2C(=O)NCCCCCNC(=O)OC(C)(C)C)cc1	70*	20	31	8	-1	-16
Cc1nnc(Sc2cc(NCCCO)c([N+](=O)[O-])c3nonc23)s1	56*	-7	-5	10	32	6
O=C(CSc1ccc(-c2ccccn2)nn1)c1ccccc1	-110	5	-16	-28	-214	-3
Cc1ccc(NC(=O)COc2ccccc2CNC(C)(C)CC(C)(C)C)cc1	75*	30	-34	-38	-35	-18
O=C1/C(=C/c2ccccc2F)SC(=S)N1CCC(=O)N1CCCCC1CCO (centres undefined)	53*	-1	8	5	4	1
COc1ccc(-c2coc3c(C(=O)Nc4cccnc4)cccc23)c(C)c1	-39	19	66*	22	-67	-16
Cc1ccc2c(C(=O)CN3CCSCC3)c(C)[nH]c2c1	-10	13	5	0	-14	-14
Cc1cccc(C)c1NC(=O)C1(C)CN(S(C)(=O)=O)CC(=O)N1CCc1ccccc1F (centres undefined)	x	x	x	x	-2	x
c1ccc(-c2nnc(N3CCN(c4ccccn4)CC3)c3ccccc23)cc1	37	29	21	26	6	-6
CCCCn1c(N)c(N(CCC(C)C)C(=O)C2CC(=O)N(c3ccccc3OCC)C2)c(=O)[nH]c1=O (centres undefined)	6	-47	5	7	9	17
O=C1C(Cl)=C(NCCc2ccccc2)C(=O)c2ccccc21	63*	42	2	-23	-57	4
COc1ccc(C)cc1S(=O)(=O)N(C)CC(=O)N1CCCCCC1	75*	-7	34	-17	7	6
O=C(CCCN1C(=O)/C(=C/c2ccccc2Cl)SC1=S)Nc1cccnc1	71*	-10	11	29	0	6
Cc1nn(CC(=O)Nc2ccc3c(c2)OCO3)c(C)c1Cl	-86	-20	-15	-18	-62	-2
COc1ccc(C(=O)Nc2nnc(-c3cccs3)s2)cc1	-131	0	55*	7	-185	-12
Cc1ccc(C)c(C(=O)CN2C(=O)c3ccccc3S2(=O)=O)c1	1	9	60*	27	-53	0
CCOc1ccccc1CNS(=O)(=O)c1ccc(-c2cnc(C3CC3)o2)cc1	17	46	33	56*	23	-28
COc1ccc(NC(=O)c2ccc(-c3ccc(-c4noc(C)n4)cc3C)cc2)cc1N1CCN(C)CC1	64*	12	-24	0	-12	-9
CC(C)(C)c1ccc(C(=O)Nc2cnccn2)cc1	-44	22	61*	13	-97	-37
Cc1cccc(NC(=S)NC(=O)Cc2ccccc2)c1C	-7	3	-17	-1	-24	5
COc1ccc(CCNC(=O)c2c(O)c3ccccc3[nH]c2=O)cc1	-1	2	-19	3	4	-11
O=C(CNc1ccc(F)cc1)N/N=C/c1c(O)ccc2ccccc12	51*	15	18	24	-9	2
